This is part of a sample that, as a whole, favours compounds with a hit. Of some 83,000 tested, about 20% had one in any assay.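 Plates (96-well) were seeded with cells, treated with compound at one concentration, and incubated for 48 hours before percent growth was determined.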 Values without a mark were called inactive. Calls of active or inactive are those of the source. Rule for the calls: active = growth percent below 10; inactive = the rest.

Drawing on PubChem BioAssay (NCI), this text covers growth for twelve compounds.

What all share (test): NCI-60 one-dose screen, 48 h (100 = growth as untreated, 0 = no growth, -100 = all killed)
Conditions in all cases: 10 µM

Test [1] deals with RPMI-8226 leukemia.
The subject of test [2] is OVCAR-8 ovarian.
Test [3] has as its system OVCAR-5 ovarian.
The test system of test [4] is OVCAR-4 ovarian.
Test [5] has as its system SK-OV-3 ovarian.
The test system of test [6] is IGROV1 ovarian.
Test [7] deals with OVCAR-3 ovarian.
Test [8] relates to HS 578T breast.
Test [9] concerns NCI/ADR-RES ovarian.

`C=CCn1ccc(=O)nc1SC`: the growth in test [1] is 108%; in [2], 100%; in [3] it was 109%; in test [4], 106%; in test [5], 105%; in test [6], 120%. In addition, the results for the growth in test [7], in test [8] and in [9] were 113%, 106% and 104%, respectively.
For the compound `O=C1c2cc(Cl)ccc2-c2c(O)cc(Cl)cc21`, the growth in test [1] is 46.6%; in [2] it was 58.4%; in [3] it was 101%; in [4] it was 66.4%; in test [5] it was 94.8%; in test [6], 74.4%. The values for the growth in test [7], in [8] and in test [9] were 80%, 81.5% and 3.18% (active), respectively.
Regarding `CCCCNC(=O)Oc1ccc(/C(=C(\C)c2ccc(OC)cc2)c2ccc(OCCN3CCCCC3)cc2)cc1`, the growth was 29% in test [1]; 74.9% in test [3]; 64.8% in test [4]; 66.7% in [5]; 64.7% in test [6]; 73.6% in test [7]. Moreover, the results for the growth in [8] and in test [9] were 48.5% and 68.2%, respectively.
On to `Cn1cnc([N+](=O)[O-])c1Sc1nnc(-c2ccccc2)c(-c2ccccc2)n1`, for which the growth was 43.8% in [1]; 102% in [2]; 93.6% in [3]; 73.9% in test [4]; 120% in test [5]; 72% in test [6]. For the same compound, the figures for the growth in [7], in [8] and in test [9] were 51.3%, 106% and 82.3%, respectively.
Turning to `CCN(CC)CCCOC(=O)Nc1ccccc1Cl`, the growth was 97.3% in [1]; 111% in test [2]; 110% in [3]; 115% in test [4]; 111% in test [5]; 123% in test [6]. The growth in [7] is 124%; in test [8], 121%; in [9], 107%.
Take `CCCCOCC(=O)NC(NP(=O)(N(C)C)N(C)C)C(Cl)(Cl)Cl` (centres undefined): the growth in test [1] was 100%; in [2], 62.8%; in [3], 109%; in test [4], 116%; in [5], 124%; in test [7] it was 98%. Further, the results for the growth in test [8] and in [9] were 113% and 105%, respectively.
Take `Fc1ccc2[nH]c3c(NCCCN4CCOCC4)ncnc3c2c1`: the growth in [1] was 46.4%; in test [2], 68.3%; in test [3], 85.6%; in [4], -38.6% (active); in test [5], 33.4%; in test [6] it was 50.8%. The growth in test [7] is 59.7%; in [8] it was 34.5%; in [9], 72.7%.
For the compound `COc1ccc(-c2cc(/C=C3\C(=O)Nc4cc(Cl)ccc43)[nH]n2)cc1OC`, the growth in test [1] was 79.8%; in test [2], 104%; in test [3] it was 95.7%; in test [4], 85.6%; in test [5], 78.2%; in [6], 50.7%. For the same compound, the growth was 53% in test [7], 60.5% in [8] and 62.5% in [9].
With `Cc1cc(C)c(C(=O)OC(C)CNC2CCCCC2)c(C)c1` (centres undefined), the growth was 101% in test [2]; 59.2% in test [3]; 101% in test [4]; 96.7% in test [5]; 98.5% in test [7]; 100% in [8]. Further, the growth in [9] is 92.3%.
As to `O=C(C=P(c1ccccc1)(c1ccccc1)c1ccccc1)c1ccc(Br)cc1`, the growth in test [1] is 47.4%; in test [2], 89.1%; in test [3], 104%; in test [4], 95.5%; in test [5] it was 108%; in [6], 91.4%. Also, the growth in [7] is 64.5%; in test [8] it was 107%; in test [9], 79.9%.
For the compound `COc1ccc(C(=O)n2nc(CC(=O)NCc3ccccc3)nc2N)cc1`, the growth in test [1] was 117%; in test [2], 115%; in [3] it was 113%; in test [4] it was 105%; in [5], 107%; in [6], 93.7%. For the same compound, the figures for the growth in [7], in test [8] and in test [9] were 118%, 103% and 112%, respectively.
As for `O=C(COc1ccc(Cl)cc1Cl)Oc1coc(CSc2nc3ccccc3s2)cc1=O`, the growth in test [1] was 87%; in test [2] it was 21.3%; in test [3] it was 116%; in test [4], 99.1%; in test [5] it was 102%; in test [6], 64.3%. The figures for the growth in [7], in test [8] and in [9] were 114%, -1.61% (active) and 104%, respectively.
